Values without a mark were called inactive. Results filed as inconclusive are left out. Activity calls are given as the source filed them. Calls follow the shape of the dose curve; as a rule, active = well fitted curve in the direction sought with a large enough effect; inconclusive = small, poorly fitted or top-dose-only effect, or another doubt; inactive = no such curve, though single readings can be large; an effect the other way counts as inactive or inconclusive.

This note sets out measurements from PubChem BioAssay (NCATS).

A short description of test [1]: P-glycoprotein substrates identified in KB-8-5-11 adenocarcinoma cell line, qHTS therapeutic library screen (AID 1346987). Also: nearly all actives have a fitted effect of over 65% in size. Also: potency is read from the fitted curve at half-maximal effect. Summed up:
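Compounds are pinned in dose-response onto KB-8-5-11 cells (500 cells/well, colchicine-free medium) and left 72 h at 37 degree C. CellTiter-Glo luminescence then yields AC50 values.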
Background: In qHTS, concentration-response curves come from the screen itself.

Test [2] is described as follows: Primary qHTS for inhibitors of nuclear receptor binding SET domain protein 2 (NSD2) in an isogenic RCH-ACV NSD2 p.E1099K mutant (9B) (AID 1645876). Also: nearly all actives have a fitted effect of over 70% in size. Also: potency is read from the fitted curve at half-maximal effect.
The target of test [3] is Phospholipid hydroperoxide glutathione peroxidase GPX4 (Homo sapiens) (UniProt P36969). The experiment in a line: Primary qHTS Assay for Inhibitors of Recombinant Selenoprotein Glutathione Peroxidase 4 (GPX4) (AID 1845192). Also: nearly all actives have a fitted effect of over 65% in size. A digest of the protocol: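 qHTS, GR-coupled: GPX4 200 nM + cpd 30 min RT → GSH 1 mM, NADPH 0.5 mM, GR 100 nM → CHP 0.5 mM start; fluor 340/450 at t0 and t15 min; no-enzyme wells as control.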
Chain of Phospholipid hydroperoxide glutathione peroxidase GPX4 (Homo sapiens) (P36969 whole entry, looked up): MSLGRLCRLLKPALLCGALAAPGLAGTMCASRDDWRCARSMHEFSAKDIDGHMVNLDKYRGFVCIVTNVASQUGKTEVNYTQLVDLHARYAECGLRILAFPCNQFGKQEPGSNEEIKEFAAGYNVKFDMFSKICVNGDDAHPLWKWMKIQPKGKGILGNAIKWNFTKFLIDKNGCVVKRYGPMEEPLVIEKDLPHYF

For test [4], the target named is Luciferin 4-monooxygenase (Photinus pyralis) (UniProt P08659). Briefly: Primary firefly luciferase (FLuc) qHTS assay for identification of artifact compounds. (AID 1845220). Also: nearly all actives have a fitted effect of over 60% in size. The note with it: outcome: dose series up to 54.1 µM unless noted. Summed up: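 qHTS, 15 min compound preincubation with substrate (10 uM luciferin, 10 uM ATP) at RT, then 10 nM FLuc; 5 min; luminescence; % inhibition vs no-enzyme/DMSO controls, 4-parameter Hill fit.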

For test [5], the system named is CRL-7250. Briefly: Cytotoxic Profiling of Annotated Libraries Using Quantitative High-Throughput Screening (AID 1296008). Also: nearly all actives have a fitted effect of over 60% in size. Also: potency is read from the fitted curve at half-maximal effect. As to max response: % is scaled to controls: 0 for no effect and ±100 for the full control effect. The following applies: Five cell lines viability, CellTiter-Glo ATP luminescence, 48-72 h; max response: stronger effect = lower value. A digest of the protocol: (§1)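 Compounds were pin-transferred onto cells and incubated 48 or 72 hr at 37 degree Celsius, 95% humidity. CellTiter-Glo was added, plates sat 10 min at room temperature, then ATP-coupled luminescence was imaged as the viability read-out.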
In general terms: In ATP-based viability assays light output follows the ATP content of the culture.

The subject of test [6] is HEK293. The test is described as above. The note with it: Five cell lines viability, CellTiter-Glo ATP luminescence, 48-72 h; max response: stronger effect = lower value. A digest of the protocol: as §1
Test [7] has as its system HaCat. The description is as above. The note with it: Five cell lines viability, CellTiter-Glo ATP luminescence, 48-72 h; max response: stronger effect = lower value. Summed up: as §1
The subject of test [8] is NIH3T3. Described as above. The following applies: Five cell lines viability, CellTiter-Glo ATP luminescence, 48-72 h; max response: stronger effect = lower value. Summed up:
as §1

The subject of test [9] is C33A. The experiment in a line: Primary qHTS to identify gynecologic anti-cancer compounds using libraries of approved drugs and bioactive compounds (AID 1345084). Also: nearly all actives have a fitted effect of over 55% in size. Also: potency is read from the fitted curve at half-maximal effect. The note with it: Gynecologic cancer cell panel viability, ATPlite luminescence, 48 h; series mostly up to 57.5 µM. A digest of the protocol: (§2)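 48 h compound exposure at 37 C, 5% CO2; five-point qHTS. ATPlite luminescence readout of cell ATP.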

For test [10], the system named is CAOV3. The description is as above. The following applies: Gynecologic cancer cell panel viability, ATPlite luminescence, 48 h; series mostly up to 57.5 µM. A digest of the protocol:
as §2

Test [11] deals with CASKI. Described as above. The following applies: Gynecologic cancer cell panel viability, ATPlite luminescence, 48 h; series mostly up to 57.5 µM. A digest of the protocol:
as §2

In test [12] the test system is Es-2. The test is described as above. The following applies: Gynecologic cancer cell panel viability, ATPlite luminescence, 48 h; series mostly up to 57.5 µM. A digest of the protocol: as §2
Test [13] relates to Hek293T. The description is as above. The note with it: Gynecologic cancer cell panel viability, ATPlite luminescence, 48 h, control line for the selectivity index; series mostly up to 57.5 µM. A digest of the protocol:
as §2

Test [14] deals with JEG-3. The description is as above. The following applies: Gynecologic cancer cell panel viability, ATPlite luminescence, 48 h; series mostly up to 57.5 µM. Summed up: as §2
Test [15] deals with OV90. The description is as above. The following applies: Gynecologic cancer cell panel viability, ATPlite luminescence, 48 h; series mostly up to 57.5 µM. Summed up:
as §2

Test [16] has as its system PA-1. The test is described as above. The following applies: Gynecologic cancer cell panel viability, ATPlite luminescence, 48 h; series mostly up to 57.5 µM. A digest of the protocol: as §2
Test [17] has as its system Tov-21-G. The description is as above. The note with it: Gynecologic cancer cell panel viability, ATPlite luminescence, 48 h; series mostly up to 57.5 µM. A digest of the protocol: as §2
In test [18] the test system is Tov112D. Described as above. The note with it: Gynecologic cancer cell panel viability, ATPlite luminescence, 48 h; series mostly up to 57.5 µM. Summed up: as §2
Test [19] concerns the target Calcium and integrin-binding protein 1 (Homo sapiens) (UniProt Q99828). Briefly: Primary qHTS for Identification of Calcium Integrin Binding Protein 1 (CIB1) Competitor (AID 1508620).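 Also: GST tagged CIB1 binding a fluorescein labelled alphaIIb integrin peptide tracer; top concentration of the series differs between compounds; % is scaled to controls: 0 for no effect and ±100 for the full control effect.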 Summed up:
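Fluorescence polarization competition: CIB1-GST (1 uM final) preincubated with compound 15 min at room temperature, then FITC-labeled alphaIIb peptide (100 nM final) added for another 15 min. Polarization read at Ex 480/Em 540.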

The test system of test [20] is Nanoluciferase (engineered Oplophorus gracilirostris luciferase). The experiment in a line: Primary Nanoluciferase (NLuc) qHTS assay for identification of artifact compounds. (AID 1845222). A digest of the protocol:
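Luminescence read-out of secreted NLuc in S16 cell conditioned medium (1:55); compounds tested with 15 min RT preincubation, then Nano-Glo substrate 1:100, 5 min. % inhibition vs no-enzyme and DMSO controls, 4-parameter Hill fit.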

Chain of Calcium and integrin-binding protein 1 (Homo sapiens) (Q99828 whole entry, looked up): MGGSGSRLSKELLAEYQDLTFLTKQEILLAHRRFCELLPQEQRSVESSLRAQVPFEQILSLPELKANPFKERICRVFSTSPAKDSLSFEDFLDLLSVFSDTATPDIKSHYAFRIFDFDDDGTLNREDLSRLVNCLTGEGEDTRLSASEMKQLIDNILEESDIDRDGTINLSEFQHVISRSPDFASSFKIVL

On to `C=CC(C)(C)c1[nH]c2c(CC=C(C)C)cc(CC=C(C)C)cc2c1C[C@@H]1NC(=O)[C@H](C)NC1=O`, for which the Potency result in test [1], in test [2], in test [3], in test [9], in test [10] and in [11] was “inactive” throughout. The Potency result in [12], in test [13], in test [14], in test [15], in test [16] and in test [17] was “inactive” throughout. Besides, the Potency entry in [18] was “inactive”. In addition, the call in test [4] was inactive. Also, the max response in [5] is 3.03%; in test [6] it was -8.14%; in test [7] it was -1.56%; in test [8] it was 2.77%.

In the case of `COc1cc(O)c2c(c1)/C=C/C[C@@H](O)[C@@H](O)C(=O)CCC[C@H](C)OC2=O`, the Potency result in [1], in test [19], in [3], in test [9], in [10] and in [11] was “inactive” throughout. The Potency result in test [12], in [13], in test [14], in test [15], in [16] and in test [17] was “inactive” each time. In addition, in [18], the Potency result was “inactive”. Further, the molecule was classed as inactive in [4]. Also, the Potency in test [5] was 14.3 µM (active). The max response in test [6] was 0.301%; in test [7], -18.3%; in test [8] it was -5.04%.

On to `CCC(C)(O)C1(C(=O)O)COC(=O)C1` (stereo not given), for which the Potency entry in test [1], in [19], in [2], in test [3], in test [20] and in test [9] was “inactive” in each case. For the same molecule, the Potency result in test [10], in test [11], in test [12], in [13], in test [14] and in test [15] was “inactive” each time. Also, the Potency result in [16], in test [17] and in test [18] was “inactive” throughout. For the same molecule, the outcome in [4] was “inactive [at 86.2 µM]”. Moreover, the max response in test [5] is -3.51%; in [6], 0.689%; in test [8] it was -1.83%. In addition, the molecule was classed as inactive in test [7].

With `CC1(C)C(=O)N(c2ccc(C#N)c(C(F)(F)F)c2)C(=O)N1CCCCO`, the Potency result in test [1], in [19], in test [2], in test [3], in test [20] and in test [9] was “inactive” each time. The Potency result in [10], in test [11], in test [12], in [13], in test [14] and in test [15] was “inactive” throughout. Also, the Potency result in test [16], in [17] and in test [18] was “inactive” in each case. Moreover, in test [4], the molecule was classed as inactive. For the same molecule, the max response in [5] was -11%; in test [6] it was -15.9%; in test [7], -18.8%; in [8] it was -6.14%.

For `CC[C@H]1C2CC3[C@@H]4N(C)c5ccccc5[C@]45C[C@@H]([C@H]2[C@H]5O)N3[C@H]1O`, the Potency entry in test [1], in [2], in test [3], in [20], in test [9] and in test [10] was “inactive” each time. Also, the Potency result in test [11], in test [12], in test [13], in test [14], in test [15] and in test [16] was “inactive” in each case. Besides, the Potency entry in [17] and in [18] was “inactive” in each case. Besides, the call in test [4] and in test [7] was inactive. Besides, the max response in test [5] was 3.45%; in test [6], 3.06%; in test [8], 4.15%.

Consider `N#Cc1ccc([C@H]2CCCC[C@H]2O)cc1C(F)(F)F`, for which the Potency entry in test [1], in test [19], in test [2], in [3], in [20] and in [9] was “inactive” in each case. Further, the Potency entry in test [10], in test [11], in test [12], in test [13], in test [14] and in test [15] was “inactive” in each case. For the same molecule, the Potency entry in test [16], in test [17] and in [18] was “inactive” throughout. In addition, the molecule was classed as inactive in [4]. The max response in test [5] is 1.6%; in test [6], -11%; in test [7] it was -7.91%; in [8], -1.88%.

As for `CC[C@H]1C[C@@H]2CC[C@@H](O2)[C@@H](C)C(=O)O[C@H](CC)C[C@H]2CC[C@H](O2)[C@H](C)C(=O)O[C@@H](C)C[C@@H]2CC[C@@H](O2)[C@@H](C)C(=O)O[C@H](CC)C[C@H]2CC[C@H](O2)[C@H](C)C(=O)O1`, the Potency in [1] is 0.968 µM (active); in [2] it was 0.0108 µM (active); in test [5] it was 0.385 µM (active); in test [6], 0.0217 µM (active); in test [7], 0.0685 µM (active); in [8] it was 0.0385 µM (active). The Potency in test [9] was 0.224 µM (active); in test [10], 0.398 µM (active); in test [11], 0.447 µM (active); in test [12], 0.501 µM (active); in [13] it was 0.355 µM (active); in test [15] it was 0.0891 µM (active). In addition, the Potency in [16] was 0.178 µM (active). For the same molecule, the Potency result in test [19], in test [3], in test [20] and in test [14] was “inactive” each time. The outcome in test [4] was inactive.

With `Cc1c(N2C(=O)[C@@H]3[C@H](O)CCN3C2=O)ccc(C#N)c1Cl`, the Potency entry in [19], in test [2], in test [3], in test [20], in [9] and in test [10] was “inactive” throughout. Moreover, the Potency entry in test [11], in test [12], in [13], in test [14], in test [15] and in test [16] was “inactive” each time. Also, the Potency entry in test [17] and in test [18] was “inactive” each time. In addition, the outcome in test [4] and in [7] was inactive. In addition, the max response in test [5] is -13.8%; in [6] it was -6.16%; in [8] it was -8.96%.

For `CS[C@]1(CO)C(=O)N2[C@H]3C(=CC=C[C@@H]3O)C[C@@]2(SC)C(=O)N1C`, the Potency result in [1], in [19], in test [2], in test [3], in [20] and in [9] was “inactive” throughout. Besides, the Potency entry in test [11], in [12], in [13], in test [14], in test [15] and in [16] was “inactive” throughout. For the same molecule, the Potency result in test [17] and in test [18] was “inactive” each time. Besides, the molecule was classed as inactive in test [4] and in [5]. Besides, the max response is -12.6% in [6], 0.502% in test [7] and -3.97% in test [8].

Regarding `CC1=CC2(O)/C=C/C(C)(O)C(O)C(O)/C=C/C(=O)OC23C(=O)NC(CC(C)C)C3C1C` (stereo not given), the Potency result in test [1], in [19], in test [2], in [3], in test [20] and in [9] was “inactive” in each case. In addition, the Potency result in test [11], in test [12], in test [13], in test [14], in [15] and in [16] was “inactive” in each case. The Potency result in [17] and in test [18] was “inactive” throughout. Moreover, the outcome in test [4] and in [7] was inactive. Also, the values for the max response in test [5], in [6] and in [8] were -1.26%, -8.27% and 0.398%, respectively.
